In the library only some 4.1% were active in any assay of this set; here they are far more common.
ssDAF-12 act: S. stercoralis DAF-12 activation, primary screen; hit rate 1% among 370,000; HEK293 ssDAF-12/GRIP1 lit1-tk-luc reporter, luminescence; % of 3 µM dafachronic acid response; activation, % at 6.8 µM;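 active = activation above the mean over all tested compounds plus 3 SD, cut at about 0.9% in these data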;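 also: 0% = DMSO-only wells and 100% = 3 µM delta7-dafachronic acid wells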
hgDAF12 agonist: agonists of H. glycines DAF-12 nuclear receptor; hit rate 1.8% among 370,000; activation, % at 6.8 µM; AID 687014; HEK293 GAL4-hgDAF12 UAS-luciferase reporter, agonist luminescence; normalized to butyrate control;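 active = activation above a cutoff set at the mean of all screened compounds plus 3 SD, cut at about 10% in these data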;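 also: 0% = DMSO wells and 100% = sodium butyrate wells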
DAX1 inh-1: NR0B1 (DAX1) inhibition; hit rate 0.99% among 340,000; inhibition, % at 6.75 µM; AID 504766; P51843; HEK293 Gal4-DAX1 luciferase reporter, luminescence;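 active = inhibition above the mean over all tested compounds plus 3 SD, cut at about 4.2% in these data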;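 also: 0% = DAX1-transfected cells with DMSO and 100% = empty-vector control cells with DMSO; inhibition shows as a rise in luminescence from relieved DAX1 repression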
DAX1 inh-2: inhibitors of DAX1 repression of SF-1 activated StAR promoter. HEK293T StAR-luciferase reporter, SF-1/DAX-1 repression relief. inhibition, % at 6.8 µM. hit rate 1.1% among 370,000. AID 652010;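 active = inhibition above the mean over all tested compounds plus 3 SD, cut at about 3.6% in these data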;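 also: 0% = DAX-1 cells with DMSO and 100% = cells lacking DAX-1 with DMSO; higher inhibition means more luminescence from relief of DAX-1 repression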
hcDAF-12 act: activators of H. contortus DAF-12 nuclear receptor | HEK293 hcDAF-12 lit1-tk-luc reporter, luminescence; 0% DMSO, 100% Δ7-dafachronic acid | activation, % at 6.8 µM | hit rate 1.4% among 370,000 | AID 652067;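 active = activation above the mean of all tested compounds plus 3 SD, cut at about 5.5% in these data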;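 also: 100% = response to 3 µM Δ7-dafachronic acid high control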
LXRb hcDAF ctr: counter-screen for hcDAF-12 agonists: agonists of human LXR-beta; shares compounds with hcDAF-12 act; HEK293 Gal4-LXR tk-luc reporter, luminescence, 24 h; normalized: DMSO 0%, positive control 100%; activation, % at 6.8 µM; 3,400 tested, under 10 active; AID 743027;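 active = mean percent activation of the reporter above a cutoff set as the average over tested compounds plus their standard deviation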
Target sequence (P55055 whole entry, looked up, the tested form may be a part): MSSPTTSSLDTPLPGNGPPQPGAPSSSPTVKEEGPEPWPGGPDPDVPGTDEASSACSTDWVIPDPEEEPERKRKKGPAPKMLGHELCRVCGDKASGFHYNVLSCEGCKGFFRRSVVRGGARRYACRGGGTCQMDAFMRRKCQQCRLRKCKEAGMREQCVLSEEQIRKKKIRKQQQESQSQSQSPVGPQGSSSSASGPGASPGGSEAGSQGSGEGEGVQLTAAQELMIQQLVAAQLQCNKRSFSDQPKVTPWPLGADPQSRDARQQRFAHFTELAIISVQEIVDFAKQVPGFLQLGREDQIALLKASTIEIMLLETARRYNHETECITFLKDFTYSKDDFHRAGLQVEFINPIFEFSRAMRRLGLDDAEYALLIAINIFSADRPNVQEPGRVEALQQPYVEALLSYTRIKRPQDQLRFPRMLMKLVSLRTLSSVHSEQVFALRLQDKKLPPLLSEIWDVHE
hcDAF12 conf: hcDAF-12 agonism, confirmation assay; activation, % at 6.8 µM; HEK293 hcDAF-12 lit1-tk-luc reporter, luminescence; % of Δ7-dafachronic acid response; hit rate 61% among 3,400; shares compounds with hcDAF-12 act;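 active = mean activation across triplicate tests above the threshold derived from the earlier primary screen, cut at about 5.5% in these data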;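 also: 0% = DMSO only wells and 100% = 3 µM Δ7-dafachronic acid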
The depositor's hits bear a star; x = no result given; ! = a repeat was not active.

SMILES | ssDAF-12 act | hgDAF12 agonist | DAX1 inh-1 | DAX1 inh-2 | hcDAF-12 act | LXRb hcDAF ctr | hcDAF12 conf
N#CC1(c2ccc(NC(=O)c3ccccc3F)cc2)CCCC1 | 0 | 23* | 0 | 3 | 6.9* | 2 | 6.6*
CCOc1ccc(NC(=O)Nc2cccs2)cc1 | 1 | 11* | 0 | 3 | 7.3* | 1 | 5
COC(=O)C1=C(C)N(C)C(=NCc2ccc3c(c2)OCO3)NC1c1ccccc1 (stereo unspecified) | -1 | 1 | x | 0 | 1 | x | x
CN(C)CC(c1ccc(O)cc1)C1(O)CCCCC1 (stereo unspecified) | -1 | 4 | x | -1 | 2 | x | x
C[C@H]1C(c2ccccc2F)O[C@]2(C[C@H](O)c3c(ccc4ccccc34)O2)C[C@@H]1O (stereo partly specified) | 0 | 2 | x | -2 | 4 | x | x
CCCCCCCCN1C(=O)[C@@H](CC(=O)NCCCN2CCCC2=O)C[C@@]2(C(=O)OC)C1=C[C@H](COCc1ccccc1)O[C@@H]2C | -1 | 0 | x | -1 | 1 | x | x
O=C(Nc1ccccc1O)c1ccc([N+](=O)[O-])cc1 | 1.4* | 6 | 0 | 1 | 7.0* | 0 | 3
Cc1cc2ccccc2n1CCNC(=O)c1ccc(Br)o1 | 0 | 2 | 3 | 3 | 8.0* | 0 | -1
O=C(CSc1nnc(-c2ccco2)n1-c1ccc(Cl)cc1)Nc1ccccc1-c1ccccc1 | -2 | -4 | x | -1 | -1 | x | x
CC(=O)c1c(C)[nH]c(C(=O)CN2C(=O)NC3(CCCCC3C)C2=O)c1C (stereo unspecified) | -1 | 1 | 1 | 2 | 0 | x | x
CC(=O)c1cc(-c2cccc(C(C)C)c2)c(=O)n2c1CCC2 | 0 | 0 | x | 0 | 0 | x | x
O=C(Nc1nc2c(ccc3ccccc32)s1)c1ccco1 | 1 | 3 | 1 | 2 | 6.7* | 1 | 4
COCCN(Cc1cc2cc(C)ccc2n2nnnc12)C(=S)Nc1ccc(OC)cc1 | 0 | -4 | -1 | 0 | -1 | x | x
Cc1ccc2nc(-c3ccc(SCC(=O)N4CCc5ccccc54)nc3)[nH]c2c1 | 0 | 5 | 1 | 1 | 7.1* | 1 | 6.4*
Cc1ccc(C)c(OCC(=O)O/N=C(\N)c2cccnc2)c1 | -1 | 1 | 0 | 0 | 2 | x | x
O=C1C=C(Nc2ccc(O)cc2)C(=O)c2ccccc21 | 1 | 7 | 0 | -1 | 8.8* | 1 | 6.6*
COC(=O)[C@]12C[C@H](CC(=O)N3CCSCC3)C(=O)N(Cc3ccco3)C1=C[C@H](C1CCCC1)O[C@@H]2C | -1 | 2 | x | 0 | 0 | x | x
Cc1ccc2[nH]c(=O)c(CN(Cc3ccccc3)Cc3nnnn3C3CCCC3)cc2c1 | 2.5* | 10 | 0 | 4 | 14* | 0 | 1
CC1=C(C#N)C(c2ccccc2O)C(C#N)=C(C)N1 | 1 | 8 | 2 | 0 | 9.6* | 0 | 5.7*
COc1ccc(NC(=O)CCC(=O)OC(C(=O)c2ccccc2)c2ccccc2)cc1 (stereo unspecified) | -2 | -2 | 2 | 0 | -2 | x | x
CN1CCN(C(=O)c2cc3sc4ccccc4c3s2)CC1 | 0 | 13* | x | 4.5* | 7.3* | 1 | 5
Cc1sc2ncnc(N/N=C/c3ccccc3O)c2c1C | 0 | 7 | -4 | 0 | 7.2* | 0 | 0
CN(CCc1ccccn1)C(=O)[C@@H](Cc1ccccc1)NC(=O)[C@H]1O[C@@H](n2ccc(=O)[nH]c2=O)[C@H](O)[C@@H]1O | -2 | 1 | x | -1 | -2 | x | x
CCOC(=O)c1c(C)oc2c1c(CN1CCN(C(=O)OCC)CC1)c(O)c1ccccc12 | 1 | 13* | 1 | 2 | 8.6* | 0 | 5
CCOC(=O)[C@]12CCCC=C1N(Cc1ccc(OC)cc1)C(=O)[C@@H]2CC(=O)N1CCC(c2ccccc2)CC1 | -2 | 3 | x | -2 | -4 | x | x
SMILES | ssDAF-12 act | hgDAF12 agonist | DAX1 inh-1 | DAX1 inh-2 | hcDAF-12 act | LXRb hcDAF ctr | hcDAF12 conf
Cc1ccccc1-c1nnc(-c2cccs2)o1 | 1.3* | 9 | 4 | 1 | 7.7* | 1 | 8.6*
CCOC(=O)C1CCCN(S(=O)(=O)c2cc3c(cc2Br)CCN3C(=O)CC)C1 (stereo unspecified) | -1 | -2 | x | 0 | -3 | x | x
OC1(C#Cc2c(-c3ccsc3)sc3ccccc23)CCCCC1 | -1 | 0 | x | 0 | -1 | x | x
Cn1c(CNc2ccc(Cl)cc2)nc2ccccc21 | 2.9* | 13* | 2 | 4.3* | 16* | 1 | 11*
O=C(c1cc(-c2ccccc2Cl)on1)N1CCCC1 | 1 | 12* | 0 | 3 | 8.6* | 1 | 12*
NC(=O)c1ccc(-c2noc(-c3cccc(Cl)c3)n2)cc1 | 0 | 5 | 1 | 0 | -1 | x | x
COc1ccc(OCc2cc(C(=O)N(Cc3nccn3C)C(C)C)no2)c2ccccc12 | 0 | 7 | 0 | -1 | 7.3* | 0 | 6.9*
Cc1ccc(NCc2nc3ccccc3n2C)c(C)c1 | 1 | 12* | -1 | 3.7* | 12* | 1 | 11*
COc1ccc(/C=C\c2nc(=O)c3ccccc3o2)cc1 | 0 | 19* | -1 | 4.2* | 7.2* | 1 | 11*
Cn1c(=O)c(-c2cc(Br)ccc2N)nc2ccccc21 | 1.2* | 6 | 1 | 2 | 11* | 1 | 13*
N=c1oc2cc(O)ccc2cc1C(=O)Nc1ccc(F)cc1 | -1 | 10 | 2 | 1 | 4 | x | x
COC(=O)C1=NN(c2ccccc2OC)C2C(=O)N(c3ccccc3OC)C(=O)C12 (stereo unspecified) | 0 | 2 | 0 | 1 | 7.2* | 0 | 0
CCn1cc(CCC(=O)Nc2ccc(Oc3cccnc3)cc2)c2ccccc21 | -1 | 0 | x | -1 | -2 | x | x
Cc1nc2cc(NC(=O)CCS(=O)(=O)c3ccccc3)ccc2s1 | 0 | 12* | 4 | 4.0* | 7.8* | 1 | 4
Cc1onc(C(=O)N2CCOCC2)c1[N+](=O)[O-] | -1 | -5 | 2 | -1 | 7.2* | 0 | 1
Cc1nc(NC(=S)Nc2ccccc2)sc1C | 0 | 10 | 2 | 1 | 10* | 0 | 3
Clc1ccc(Cn2c(/C=C/c3ccco3)nc3ccccc32)cc1 | -1 | 0 | 2 | 0 | 1 | x | x
O=C(Nc1ccc(Br)c(C(F)(F)F)c1)[C@@H]1CC=C[C@@H]2CCN(CC3CC3)C(=O)[C@@H]21 | -2 | -1 | x | x | -2 | x | x
O=[N+]([O-])c1ccc(-c2ccc(C=Nc3cccc4ccccc34)o2)cc1 | 0 | 2 | 0 | 1 | 6.8* | 0 | 1
COc1ccc(NS(=O)(=O)NC(=O)c2c(C)n(C)c3ccccc23)cc1 | 0 | 6 | -1 | 0 | 7.3* | 0 | 1
